The results in this text go back to PubChem BioAssay (NCATS).

In test [1] the target is Cytochrome P450 3A4 (Homo sapiens) (UniProt P08684). Put plainly: qHTS Assay for Inhibitors and Substrates of Cytochrome P450 3A4 (AID 884). Also: nearly all actives have a fitted effect of over 50% in size. Also: potency is read from the fitted curve at half-maximal effect. Summed up: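 20 nM human CYP3A4 with 25 uM Luciferin-PPXE (at KM) in 200 mM KPO4, preincubated 10 min with compound; NADPH regeneration started a 60 min RT reaction. Luciferin detected by luminescence, normalized to 57 uM ketoconazole as full inhibition.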
Sequence of Cytochrome P450 3A4 (Homo sapiens) (P08684 whole entry, looked up): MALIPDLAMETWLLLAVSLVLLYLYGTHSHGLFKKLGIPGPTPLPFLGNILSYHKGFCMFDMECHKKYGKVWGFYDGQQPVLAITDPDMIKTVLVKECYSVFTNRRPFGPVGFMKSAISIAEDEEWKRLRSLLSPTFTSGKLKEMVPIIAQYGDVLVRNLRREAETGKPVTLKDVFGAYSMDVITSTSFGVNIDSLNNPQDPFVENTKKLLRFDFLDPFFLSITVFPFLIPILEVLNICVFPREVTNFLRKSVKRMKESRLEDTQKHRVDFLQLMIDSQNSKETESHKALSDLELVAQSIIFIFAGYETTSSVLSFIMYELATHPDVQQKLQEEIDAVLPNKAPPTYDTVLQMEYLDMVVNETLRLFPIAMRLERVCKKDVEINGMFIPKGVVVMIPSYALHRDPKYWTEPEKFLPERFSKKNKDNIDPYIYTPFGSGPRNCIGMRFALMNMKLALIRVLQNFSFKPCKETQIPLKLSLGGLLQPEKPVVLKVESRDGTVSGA
On the technique in general: In qHTS, concentration-response curves come from the screen itself.

Test [2] in a line: MultiTox-Fluor Cytotoxicity Assay - LYMP1-001 - Live Cells (AID 947).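 Also: 0% = DMSO only and full inhibition = tetraoctylammonium bromide control.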
Test [3] can be described thus: Cell Viability - LYMP2-004 (AID 966).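 Also: plate controls were DMSO only for no effect and tetraoctylammonium bromide control for full effect; nearly all actives have a fitted effect of over 65% in size.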 Summed up: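 Acute toxicity is scored as a concentration-dependent drop in intracellular ATP, quantified by luciferase luminescence, in human lymphoblastoid cells exposed to compound for 24 hr. AC50 derives from Hill-equation modelling.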
A short description of test [4]: Cell Viability - LYMP2-009 (AID 968).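 Also: series mostly up to about 92 µM; cells exposed to compound for 24 h at 37 °C; 0% = DMSO alone and the full-kill end = tetraoctylammonium bromide at 92 µM; nearly all actives have a fitted effect of over 55% in size.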
Test [5] in a line: Cell Viability - LYMP2-010 (AID 981).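 Also: cells exposed to compound for 24 hours at 37 °C; % is scaled to controls: 0 for no effect and ±100 for the full control effect; nearly all actives have a fitted effect of over 55% in size.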 Summed up: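 Acute toxicity is scored as a concentration-dependent loss of cellular ATP in human lymphoblastoid cells after 24 hr compound exposure in complete medium. Tetraoctylammonium bromide is the positive control.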
A short description of test [6]: Cell Viability - LYMP2-012 (AID 982).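 Also: cellular ATP by luciferase luminescence where a drop means cytotoxicity; cells exposed to compound for one day before reading; 0% = DMSO only and full loss = 92 µM tetraoctylammonium bromide; nearly all actives have a fitted effect of over 55% in size.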
In test [7] the target is Peroxisome proliferator-activated receptor delta (Homo sapiens) (UniProt Q03181). Put plainly: qHTS assay for small molecule agonists of peroxisome proliferator-activated receptor delta signaling (AID 588534; calls by dose curve;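 also: 0% = DMSO basal wells and 100% = positive control agonist at 10 µM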). Summed up: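 Reporter cells were plated and held 5 hrs at 37 C before compounds were added. After 18 hrs at 37 C, CCF4 dye was loaded for 2 hrs at RT and fluorescence measured.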
Sequence of Peroxisome proliferator-activated receptor delta (Homo sapiens) (Q03181 whole entry, looked up): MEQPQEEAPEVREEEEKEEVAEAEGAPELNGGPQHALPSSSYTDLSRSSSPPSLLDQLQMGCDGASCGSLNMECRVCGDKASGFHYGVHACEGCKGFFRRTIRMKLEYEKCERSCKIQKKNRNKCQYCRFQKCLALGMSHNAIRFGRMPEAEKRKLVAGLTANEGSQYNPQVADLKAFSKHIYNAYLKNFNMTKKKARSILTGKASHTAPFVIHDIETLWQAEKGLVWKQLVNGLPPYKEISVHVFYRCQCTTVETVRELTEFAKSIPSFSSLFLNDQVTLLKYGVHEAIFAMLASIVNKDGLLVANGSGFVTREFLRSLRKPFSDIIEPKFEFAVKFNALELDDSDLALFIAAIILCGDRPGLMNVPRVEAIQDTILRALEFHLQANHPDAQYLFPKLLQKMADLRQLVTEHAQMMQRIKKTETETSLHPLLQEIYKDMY

The target of test [8] is Thyroid hormone receptor beta (Homo sapiens) (UniProt P10828). Put plainly: qHTS assay for small molecule agonists of thyroid hormone receptor beta signaling (AID 588545; calls by dose curve). A digest of the protocol:
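Agonist-mode beta-lactamase reporter assay, HEK 293 cells, 2% charcoal/dextran FBS; cells plated 4 hrs, compound 18 hrs at 37 C, CCF4 2 hrs RT. Normalized to 10 nM T3 (100%) and DMSO (0%); Hill fit gives EC50, efficacy.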

Test [9] shares this target. Put plainly: qHTS assay for small molecule antagonists of thyroid hormone receptor beta signaling (AID 588547; active = well fitted inhibition curve with a large enough effect in the signal ratio, with a control signal flat, not every such curve was filed as active; the % refers to the signal ratio;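 also: cells stimulated with 0.4 nM T3 agonist during compound exposure; series mostly up to about 77 µM; % is scaled to controls: 0 for no effect and ±100 for the full control effect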). The note with it: TR-UAS-bla HEK293, beta-lactamase ratio, antagonist mode, 18 h. Summed up:
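TR-UAS-bla GripTite HEK293 cells in 2% charcoal/dextran FBS medium; compounds 0.59 nM to 92 uM with T3 at 0.4nM final, 18 h at 37 C. Beta-lactamase read by CCF4 fluorescence (460/530 nm); Hill fits gave IC50 and efficacy.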

The target of test [10] is Voltage-gated inwardly rectifying potassium channel KCNH2 (Homo sapiens) (UniProt Q12809). Put plainly: qHTS Assay for Small Molecule Inhibitors of the Human hERG Channel Activity (AID 588834).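 Also: top concentration of the series differs between compounds; % is scaled to controls: 0 for no effect and ±100 for the full control effect; lower thallium flux fluorescence means stronger hERG block; nearly all actives have a fitted effect of over 50% in size.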 A digest of the protocol:
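hERG-BacMam U2OS, 2000 cells/well; 0.7X FluxOR loading 1 hr RT dark; cpd ~10 min 37 °C; stim buffer; FDSS fluorescence 2 min @ 1 s; AC50 Hill fit.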

Test [11] can be described thus: qHTS assay for small molecule activators of the p53 signaling pathway (AID 651743; active = well fitted activation curve with a large enough effect in the signal ratio, not every such curve was filed as active; the % refers to the signal ratio; also: series mostly up to about 92 µM; % of control where 0% means no effect). To be noted: HCT-116 p53RE-bla, beta-lactamase FRET ratio, 16 h; activation: stronger effect = higher value. Summed up:
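HCT-116 p53RE-bla, 4,000 cells/well; 5 h settle; cpd/DMSO 16 h, 37 C; LiveBLAzer B/G 2 h RT; fluorescence intensity.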

Test [12] addresses Nuclear receptor ROR-gamma (Homo sapiens) (UniProt P51449). Put plainly: qHTS assay for small molecule antagonists of the retinoid-related orphan receptor gamma (ROR-gamma) signaling pathway (AID 651802).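 Also: CHO cells with doxycycline-induced ROR-gamma expression; series mostly up to about 92 µM; % is scaled to controls: 0 for no effect and ±100 for the full control effect; nearly all actives have a fitted effect of over 60% in size.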 A digest of the protocol:
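Antagonism is scored as a fall in luminescence from a RORE-luciferase reporter in CHO cells expressing ROR under a TET-inducible promoter, measured 16hr after doxycycline induction in the presence of compound.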

Test [13] can be described thus: qHTS assay for small molecule antagonists of the retinoid-related orphan receptor gamma (ROR-gamma) signaling pathway - cell viability counter screen (AID 720652; active = well fitted curve in the direction sought with a large enough effect in the repeat runs; an effect the other way counts as inactive or inconclusive;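 also: CHO reporter cells with doxycycline-induced ROR-gamma expression; series mostly up to about 92 µM; compound exposure lasted 16 hr before ATP read; % is scaled to controls: 0 for no effect and ±100 for the full control effect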). Summed up:
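Cytotoxicity is quantified via intracellular ATP (CellTiter-Glo luminescence) in doxycycline-induced CHO ROR response element-luciferase reporter cells treated with compound for 16 hr at 37 C, 5% CO2.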

Test [14] addresses Nuclear receptor subfamily 1 group I member 2 (Rattus norvegicus) (UniProt Q9R1A7). Put plainly: qHTS assay for small molecule activators of the rat pregnane X receptor (rPXR) signaling pathway (AID 651751; call rule not given here; also: 0% is about no effect). The note with it: rPXR reporter cells, luciferase (One-Glo), 24 h.
A short description of test [15]: qHTS assay for small molecule activators of the human pregnane X receptor (PXR) signaling pathway (AID 720659; call rule not given here; also: 0% is about no effect).
Test [16] concerns the target Estrogen receptor (Homo sapiens) (UniProt P03372). Put plainly: qHTS assay for small molecule antagonists of estrogen receptor alpha signaling (AID 588513; active = well fitted curve in the direction sought with a large enough effect in the signal ratio, with a control signal flat, not every such curve was filed as active; the % refers to the signal ratio; also: % is scaled to controls: 0 for no effect and ±100 for the full control effect). A digest of the protocol:
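Fluorescence from CCF4 substrate after 2 h at room temperature gave reporter activity; cells had been exposed to compound and 0.5nM 17-beta-estradiol for 18 h at 37 C. Hill-equation fitting yielded IC50 and maximal response.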

For test [17] the target is unchanged. Put plainly: qHTS assay for small molecule agonists of estrogen receptor alpha signaling (AID 588514; calls by dose curve;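 also: 0% = vehicle only and 100% = reference agonist; nearly all actives have a fitted effect of over 70% in size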). A digest of the protocol:
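Reporter-gene assay. […] controls beta-lactamase in HEK 293 GripTite cells; after 18 hrs with compound, CCF4 substrate is added for 2 hrs and fluorescence is read.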

Test [18] has as its target Glucocorticoid receptor (Homo sapiens) (UniProt P04150). Put plainly: qHTS assay for small molecule agonists of glucocorticoid receptor signaling (AID 588532; active = well fitted curve in the direction sought with a large enough effect in the signal ratio, with a control signal flat; the % refers to the signal ratio;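 also: 100% = dexamethasone at 0.1 µM and 0% = DMSO only wells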). The note with it: HeLa MMTV-bla, beta-lactamase ratio, agonist, 18 h; stronger effect = higher value; percent of dexamethasone control, DMSO zero. Summed up: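 MMTV-bla HeLa beta-lactamase reporter cells in 1% charcoal/dextran FBS medium, compounds up to 92 uM for 18 h at 37 C, CCF4 readout; normalized to 0.1 uM dexamethasone (100%), EC50 and efficacy from Hill fits.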

Test [19] shares this target. Put plainly: qHTS assay for small molecule antagonists of glucocorticoid receptor signaling (AID 588533; active = well fitted inhibition curve with a large enough effect in the signal ratio, with a control signal flat, not every such curve was filed as active; the % refers to the signal ratio;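 also: cells stimulated with 2 nM dexamethasone as agonist; % is scaled to controls: 0 for no effect and ±100 for the full control effect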). A digest of the protocol: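 Antagonist-mode qHTS: compound titrations added to GRE-bla HeLa cells, then dexamethasone 2 nM final; 18 h, 37 C. CCF4 FRET fluorescence normalized to dexamethasone and DMSO; IC50 from Hill fit.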
In test [20] the target is Peroxisome proliferator-activated receptor gamma (Homo sapiens) (UniProt P37231). Put plainly: qHTS assay for small molecule agonists of peroxisome proliferator-activated receptor gamma signaling (AID 588536; active = well fitted curve in the direction sought with a large enough effect in the signal ratio, with a control signal flat, not every such curve was filed as active; the % refers to the signal ratio;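 also: 0% = DMSO basal wells and 100% = rosiglitazone at 2 µM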). Summed up: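 HEK293 UAS-bla reporter line, 1% charcoal/dextran FBS; titration, 16 h, 37 C; CCF4 loading 2 h RT; fluorescence 460/530 nm. Normalized to rosiglitazone 2 uM = 100%, DMSO = 0%.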
Sequence of Peroxisome proliferator-activated receptor gamma (Homo sapiens) (P37231 whole entry, looked up): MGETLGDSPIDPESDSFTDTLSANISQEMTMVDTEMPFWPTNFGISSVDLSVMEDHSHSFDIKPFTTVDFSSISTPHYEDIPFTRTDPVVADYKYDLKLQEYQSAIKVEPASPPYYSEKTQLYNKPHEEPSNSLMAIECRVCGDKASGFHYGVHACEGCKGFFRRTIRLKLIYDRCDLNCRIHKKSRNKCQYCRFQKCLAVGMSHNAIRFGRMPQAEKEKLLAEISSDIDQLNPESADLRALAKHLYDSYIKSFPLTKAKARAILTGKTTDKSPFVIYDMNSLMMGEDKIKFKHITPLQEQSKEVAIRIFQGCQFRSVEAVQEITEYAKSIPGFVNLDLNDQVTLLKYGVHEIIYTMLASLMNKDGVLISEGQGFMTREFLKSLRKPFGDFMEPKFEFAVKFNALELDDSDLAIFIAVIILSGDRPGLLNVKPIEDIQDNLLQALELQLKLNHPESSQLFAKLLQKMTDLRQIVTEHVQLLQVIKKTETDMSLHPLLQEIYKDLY

Values joined by “and” are separate entries in the source; they are usually repeats but may differ in a detail not shown here. Identical values can stand only once. Records with an inconclusive call do not appear. The source holds several records for some structures; these can differ, active in one and inactive in another. Active and inactive are the calls of the source. Unless noted, calls follow the shape of the dose curve; as a rule, active = well fitted curve in the direction sought with a large enough effect; inconclusive = small, poorly fitted or top-dose-only effect, or another doubt; inactive = no such curve, though single readings can be large; an effect the other way counts as inactive or inconclusive.

Sequence of Thyroid hormone receptor beta (Homo sapiens) (P10828 whole entry, looked up): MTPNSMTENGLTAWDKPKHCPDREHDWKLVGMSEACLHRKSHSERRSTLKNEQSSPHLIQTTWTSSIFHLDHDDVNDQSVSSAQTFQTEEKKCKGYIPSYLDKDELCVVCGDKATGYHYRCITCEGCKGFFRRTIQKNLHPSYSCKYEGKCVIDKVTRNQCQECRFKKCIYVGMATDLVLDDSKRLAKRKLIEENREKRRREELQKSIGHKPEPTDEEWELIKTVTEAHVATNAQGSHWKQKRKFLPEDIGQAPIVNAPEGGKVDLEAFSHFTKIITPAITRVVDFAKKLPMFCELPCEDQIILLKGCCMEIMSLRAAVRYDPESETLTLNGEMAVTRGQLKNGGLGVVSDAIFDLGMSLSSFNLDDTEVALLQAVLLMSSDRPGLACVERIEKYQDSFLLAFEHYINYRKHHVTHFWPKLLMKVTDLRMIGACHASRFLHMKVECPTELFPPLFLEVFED
Sequence of Nuclear receptor ROR-gamma (Homo sapiens) (P51449 whole entry, looked up): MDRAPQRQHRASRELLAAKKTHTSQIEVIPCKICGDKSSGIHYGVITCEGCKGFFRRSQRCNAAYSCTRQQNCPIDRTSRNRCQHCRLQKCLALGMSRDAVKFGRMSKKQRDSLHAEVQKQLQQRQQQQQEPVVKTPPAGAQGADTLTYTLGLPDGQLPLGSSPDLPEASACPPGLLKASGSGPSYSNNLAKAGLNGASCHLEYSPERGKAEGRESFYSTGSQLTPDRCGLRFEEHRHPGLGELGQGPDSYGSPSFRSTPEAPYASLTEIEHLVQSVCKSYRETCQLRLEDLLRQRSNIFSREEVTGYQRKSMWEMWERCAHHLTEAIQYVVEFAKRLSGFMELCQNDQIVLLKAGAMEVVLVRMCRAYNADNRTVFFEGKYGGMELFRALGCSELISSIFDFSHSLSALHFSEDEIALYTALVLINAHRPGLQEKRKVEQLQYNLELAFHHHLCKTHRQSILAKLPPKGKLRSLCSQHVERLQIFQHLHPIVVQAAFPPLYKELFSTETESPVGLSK
Sequence of Nuclear receptor subfamily 1 group I member 2 (Rattus norvegicus) (Q9R1A7 whole entry, looked up): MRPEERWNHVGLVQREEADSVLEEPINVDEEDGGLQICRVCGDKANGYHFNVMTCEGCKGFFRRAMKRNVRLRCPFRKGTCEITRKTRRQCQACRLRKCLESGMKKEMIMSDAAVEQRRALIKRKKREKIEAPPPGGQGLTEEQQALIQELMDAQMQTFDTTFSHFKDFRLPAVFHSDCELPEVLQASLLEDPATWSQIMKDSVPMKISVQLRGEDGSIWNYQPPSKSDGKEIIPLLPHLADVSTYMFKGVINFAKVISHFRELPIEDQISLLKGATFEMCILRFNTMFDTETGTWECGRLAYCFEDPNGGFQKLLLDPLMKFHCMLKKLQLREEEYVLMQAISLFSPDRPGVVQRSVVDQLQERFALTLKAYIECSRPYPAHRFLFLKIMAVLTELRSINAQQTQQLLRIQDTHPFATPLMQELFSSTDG
Sequence of Voltage-gated inwardly rectifying potassium channel KCNH2 (Homo sapiens) (Q12809 whole entry, looked up): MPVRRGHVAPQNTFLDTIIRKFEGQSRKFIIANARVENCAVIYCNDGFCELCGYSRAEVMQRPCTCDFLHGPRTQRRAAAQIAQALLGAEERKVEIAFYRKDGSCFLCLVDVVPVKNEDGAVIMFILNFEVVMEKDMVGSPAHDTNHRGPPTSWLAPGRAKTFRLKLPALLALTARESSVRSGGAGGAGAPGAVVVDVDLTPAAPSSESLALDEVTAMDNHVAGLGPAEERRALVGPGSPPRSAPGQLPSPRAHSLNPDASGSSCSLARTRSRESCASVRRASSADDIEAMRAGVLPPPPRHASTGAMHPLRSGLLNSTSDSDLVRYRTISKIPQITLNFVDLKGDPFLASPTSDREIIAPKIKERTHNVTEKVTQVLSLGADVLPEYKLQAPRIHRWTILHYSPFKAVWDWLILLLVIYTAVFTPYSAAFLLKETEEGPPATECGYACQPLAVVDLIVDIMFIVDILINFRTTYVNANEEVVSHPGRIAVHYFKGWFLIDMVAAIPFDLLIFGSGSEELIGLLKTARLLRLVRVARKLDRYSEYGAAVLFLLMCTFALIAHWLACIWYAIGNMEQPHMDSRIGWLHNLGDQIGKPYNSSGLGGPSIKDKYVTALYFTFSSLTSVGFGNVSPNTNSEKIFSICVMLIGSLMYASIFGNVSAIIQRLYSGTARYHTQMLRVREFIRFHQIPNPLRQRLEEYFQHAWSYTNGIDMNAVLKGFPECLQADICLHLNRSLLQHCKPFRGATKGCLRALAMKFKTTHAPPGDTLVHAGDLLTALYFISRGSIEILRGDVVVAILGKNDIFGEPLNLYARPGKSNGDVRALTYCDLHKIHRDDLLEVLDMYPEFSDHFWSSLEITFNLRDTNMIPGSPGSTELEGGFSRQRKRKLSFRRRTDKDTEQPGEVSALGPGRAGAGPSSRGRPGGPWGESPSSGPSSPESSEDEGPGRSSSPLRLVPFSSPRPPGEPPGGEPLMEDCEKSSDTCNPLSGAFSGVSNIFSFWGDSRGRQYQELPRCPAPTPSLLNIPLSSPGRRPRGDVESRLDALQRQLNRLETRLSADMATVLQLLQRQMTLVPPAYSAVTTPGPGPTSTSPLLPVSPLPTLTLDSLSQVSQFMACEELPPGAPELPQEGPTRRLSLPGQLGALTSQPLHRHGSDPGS
Sequence of Glucocorticoid receptor (Homo sapiens) (P04150 whole entry, looked up): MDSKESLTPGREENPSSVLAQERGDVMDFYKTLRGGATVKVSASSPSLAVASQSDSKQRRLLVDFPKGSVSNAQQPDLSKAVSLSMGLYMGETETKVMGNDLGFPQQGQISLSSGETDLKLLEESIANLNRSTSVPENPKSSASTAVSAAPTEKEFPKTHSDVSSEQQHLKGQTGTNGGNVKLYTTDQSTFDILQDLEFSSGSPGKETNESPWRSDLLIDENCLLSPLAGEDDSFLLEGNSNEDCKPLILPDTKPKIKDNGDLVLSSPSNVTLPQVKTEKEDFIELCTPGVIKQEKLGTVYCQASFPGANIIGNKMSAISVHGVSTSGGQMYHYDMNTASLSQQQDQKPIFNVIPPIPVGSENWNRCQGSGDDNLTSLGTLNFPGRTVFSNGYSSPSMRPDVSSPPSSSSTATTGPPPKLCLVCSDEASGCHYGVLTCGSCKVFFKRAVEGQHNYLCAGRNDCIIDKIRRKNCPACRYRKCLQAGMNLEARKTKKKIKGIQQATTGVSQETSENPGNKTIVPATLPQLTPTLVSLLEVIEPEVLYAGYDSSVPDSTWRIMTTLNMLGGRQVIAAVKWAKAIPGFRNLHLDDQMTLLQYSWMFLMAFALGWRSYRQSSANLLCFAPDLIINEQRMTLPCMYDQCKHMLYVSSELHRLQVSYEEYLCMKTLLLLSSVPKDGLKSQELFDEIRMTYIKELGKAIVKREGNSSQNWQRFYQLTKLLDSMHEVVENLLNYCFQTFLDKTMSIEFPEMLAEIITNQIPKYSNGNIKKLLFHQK

With `Cc1ccccc1N`, the Potency result in test [1] is “inactive and 25.1 µM (active)”. The Potency result in test [2], in test [3], in [4], in [5], in [6] and in test [10] was “inactive” each time. For the same molecule, the Potency result in test [12] and in test [13] was “inactive” each time. In addition, the molecule was called inactive in [7], in test [8] and in test [15]. Also, in [9], the activity change % (negative = inhibition) is 0.476% (inactive) and 3.77% (inactive). For the same molecule, the activation in [11] was -1.62% (inactive) and -3.19% (inactive). In addition, the max response in [14] was -2.81% (inactive) and 0.311% (inactive).
Take `Oc1ccc(Cl)cc1Cl`: the Potency entry in test [3], in [4], in [5], in test [6], in test [16] and in test [17] was “inactive” each time. In addition, the Potency result in test [19], in [10], in test [12] and in [13] was “inactive” each time. Also, the activation in test [18] is -5.35% (inactive) and -2.01% (inactive); in test [11] it was 1.07% (inactive) and -2.53% (inactive). For the same molecule, the result in test [7], in [20], in [8] and in test [15] was inactive. Besides, the activity change % (negative = inhibition) in test [9] was 16.9% (inactive) and -6.49% (inactive). Besides, the max response in [14] is 0.337% (inactive) and 1.54% (inactive).
On to `CC1=CCC2CC1C2(C)C` (stereo not given), for which the molecule was called inactive in test [7].
`c1nc[nH]n1`: the Potency entry in test [2], in test [3], in test [4], in test [5], in test [6] and in test [16] was “inactive” each time. For the same molecule, the Potency entry in test [17], in test [19], in [10], in [12] and in [13] was “inactive” each time. Moreover, the activation in test [18] is 11.9% (inactive); in [11], -1.22% (inactive). In addition, the outcome in test [7], in [20] and in test [15] was inactive. The max response in test [14] is 0.756% (inactive).
As to `Clc1cccc(C(Cl)(Cl)Cl)n1`, the Potency result in test [2], in test [3], in test [4], in test [5], in test [6] and in [16] was “inactive” in each case. In addition, the Potency entry in [17], in [10], in test [12] and in test [13] was “inactive” each time. The result in test [20], in test [8] and in test [15] was inactive. For the same molecule, the activity change % (negative = inhibition) in [9] is -14.1% (inactive) and -4.27% (inactive). Besides, the activation in test [11] is 0.471% (inactive) and 1.28% (inactive). Besides, the max response in test [14] was -2.08% (inactive) and -3.74% (inactive).
Take `ClC(Cl)=C(Cl)C(Cl)=C(Cl)Cl`: the Potency entry in [1], in test [2], in [3], in test [16], in test [17] and in test [19] was “inactive” in each case. Besides, the Potency result in test [10], in test [12] and in [13] was “inactive” throughout. In [18], the activation was -16.2% (inactive). The molecule was called inactive in test [7], in [20], in test [8] and in [15]. Also, in test [9], the activity change % (negative = inhibition) is -2.4% (inactive). Moreover, the max response in test [14] was 2.24% (inactive) and -2.02% (inactive).
As to `O=[N+]([O-])c1cccc2ccccc12`, the Potency result in test [1], in [2], in test [3], in test [4], in test [5] and in test [6] was “inactive” throughout. Also, the Potency entry in test [16], in [17], in test [10] and in test [12] was “inactive” throughout. Further, the outcome in test [7], in test [20], in test [8] and in [15] was inactive. Moreover, the activity change % (negative = inhibition) in test [9] was 7.72% (inactive) and 4.17% (inactive). Moreover, in [11], the activation was -1.88% (inactive) and -1.02% (inactive). The max response in test [14] was 5.16% (inactive) and 1.63% (inactive).
